Measured values as given in PubChem BioAssay (NCATS).
Results filed as inconclusive are left out. Activity calls are given as the source filed them. Unless noted, the rule behind the calls is not given here.

Legend:
[1] = qHTS profiling for inhibitors of Plasmodium falciparum (3D7) proliferation (AID 743322);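 note: infected erythrocytes exposed to compound for 72 h before lysis; 100% = DMSO vehicle wells and 0% = 0.29 µM artemisinin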; details: P. falciparum 3D7 proliferation; at 28.7 µM (top of the series)
Summary of the method: (§1)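 Erythrocytes infected with P. falciparum (0.3% parasitemia, 2.5% hematocrit) incubated with compounds 72 h at 37 C, 5% CO2. Lysis with saponin/Triton buffer containing SYBR Green I, overnight at room temperature in the dark; DNA fluorescence (485/535 nm) normalised to 0.29 uM artemisinin and DMSO.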

[2] = qHTS profiling for inhibitors of Plasmodium falciparum (DD2) proliferation (AID 743323); details: lower = more inhibition; at 28.7 µM (top of the series)
Summary of the method: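 Parasite proliferation measured via DNA-dye fluorescence, as uninfected erythrocytes lack DNA. Cultures at 0.3% parasitemia and 2.5% hematocrit incubated 72 h with compound; signal scaled between vehicle and 0.29 uM artemisinin wells.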

[3] = qHTS profiling for inhibitors of Plasmodium falciparum (HB3) proliferation (AID 743324; active = well fitted curve in the direction sought with a large enough effect; an effect the other way counts as inactive or inconclusive;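 note: 100% = DMSO vehicle wells and 0% = artemisinin-treated control wells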); details: Plasmodium falciparum HB3 blood-stage proliferation; at 28.7 µM (top of the series)
Summary of the method: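 P. falciparum HB3 grown in erythrocytes (0.3% parasitemia, 2.5% hematocrit final) with compound for 72 h at 37 C, 5% CO2. Parasite DNA detected by SYBR Green after saponin/triton lysis overnight; normalized to 0.29 uM artemisinin and DMSO.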

[4] = qHTS profiling of the MIPE4 collection as inhibitors of Plasmodium falciparum (DD2) proliferation (AID 743345); details: P. falciparum Dd2 in erythrocytes, SYBR Green DNA, 72 h; at 28.5 µM (top of the series) unless noted
Summary of the method: as §1

[5] = qHTS profiling of the MIPE4 collection as inhibitors of Plasmodium falciparum (DD2) proliferation (Rep 2) (AID 743346); details: P. falciparum Dd2 in erythrocytes, SYBR Green DNA, 72 h; at 28.5 µM (top of the series) unless noted
Summary of the method: as §1

[6] = qHTS profiling of the MIPE4 collection as inhibitors of Plasmodium falciparum (HB3) proliferation (AID 743347);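 note: plate controls were DMSO vehicle wells for no effect and artemisinin wells for full effect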; details: P. falciparum HB3 in erythrocytes, SYBR Green DNA, 72 h; at 28.5 µM (top of the series) unless noted
Summary of the method: as §1

[7] = High-throughput drug toxicity screening in the BPDCN cell line Gen2.2 (AID 1224824); details: Gen2.2 BPDCN cells; at 45.8 µM (top of the series) unless noted;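 note: cells exposed to compounds for 48 h before reading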
Summary of the method: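 Seed 500 exponentially growing Gen2.2 cells/well; add compounds by pin tool; incubate 48 h, 37 °C, 5% CO2; add CellTiter-Glo, 15 min RT; read luminescence. % activity vs DMSO (100%) and bortezomib (0%).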

[8] = High-throughput drug toxicity screening in the BPDCN cell line Cal-1 (AID 1224825); details: Cal-1 BPDCN cell viability, qHTS; at 45.8 µM (top of the series) unless noted
Summary of the method: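 Cal-1 cells, 500 per well in phenol-red-free RPMI with 10% FBS, exposed to compounds for 48 hours at 37C, 5% CO2. Viability read by CellTiter-Glo luminescence; percent activity normalized to DMSO (100%) and 9.2 uM bortezomib final (0%).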

[9] = qHTS assay for measurement of the activity of small molecule inhibitors on Zika virus induced Caspase-3 activity in human iPSC derived neural progenitor cells (hNPCs) (AID 1224857; active = well fitted curve in the direction sought with a large enough effect; an effect the other way counts as inactive or inconclusive; note: nearly all actives have a fitted effect of over 65% in size; note: potency is the fitted concentration of half-maximal effect)
Summary of the method: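 Cells were plated at 350 per well and grown 16 to 20 hours. Compound pretreatment lasted one hour, after which ZIKV (2 FFU/cell) was added for 6 hours. Percent inhibition was normalized between uninfected and infected controls.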

[10] = qHTS profiling of the MIPE4 collection as inhibitors of Plasmodium falciparum (3D7) proliferation (AID 743344);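 note: scaled between DMSO vehicle wells and 0.29 µM artemisinin as full inhibition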; details: P. falciparum 3D7 in erythrocytes, SYBR Green DNA fluorescence, 72 h; at 28.5 µM (top of the series) unless noted
Summary of the method: as §1

| SMILES | remaining parasite growth % (stronger effect = lower value) [1] [%] | activity, percent of control [2] [%] | remaining proliferation (% of control), lower = more inhibition [3] [%] | parasite growth remaining, % of DMSO control (lower = more inhibition) [4] [%] | parasite growth, % of control (lower = inhibition) [5] [%] | growth, % of control [6] [%] | cell viability, % of control (lower = more cytotoxic) [7] [%] | viability (% of control) [8] [%] | Potency [9] | parasite growth, % of DMSO control [10] [%] |
| --- | --- | --- | --- | --- | --- | --- | --- | --- | --- | --- |
| C=CC(=O)Nc1cc2c(Nc3ccc(F)c(Cl)c3)ncnc2cc1OCCCN1CCOCC1 | -0.797 | 10.5 | 1.71 | 16 | 29.7 | 3.29 | 5.62 | 11.2 | inactive |  |
| C=CC(=O)Nc1cccc(Oc2nc(Nc3ccc(N4CCN(C)CC4)cc3OC)ncc2Cl)c1 | 5.98 | 12.5 | 6.16 | 15.1 | 26.7 | 4.13 | 8 | 16.3 | inactive |  |
| CC1(C)CC(=O)c2c(C(F)(F)F)nn(-c3ccc(C(N)=O)c(NC4CCC(OC(=O)CN)CC4)c3)c2C1 (stereo not drawn) |  |  |  | 8.43 | 11.6 | 4.41 | 1.95 | 13.9 | inactive | 7.32 |
| Cn1cncc1[C@@](N)(c1ccc(Cl)cc1)c1ccc2c(c1)c(-c1cccc(Cl)c1)cc(=O)n2C | -0.555 | 5.8 | 1.12 |  | 20.3 | 5 | 3.19 | 2.26 | inactive | 6.1 |
| Cc1cc(Nc2cc(NC(=O)c3c(Cl)cccc3Cl)ccn2)nc(N)n1 | 0.674 | 6.07 | -0.262 | 6.82 | 10.1 | 8.82 | 12.1 | 8.08 | inactive |  |
| CC(O)C1C(=O)N2C(C(=O)O)=C(SC3CNC(C(=O)N(C)C)C3)C(C)C12 (stereo not drawn) |  |  |  | 93.4 | 82.6 | 75.4 | 120 | 98.9 | inactive | 87.4 |
| NC(=O)c1cccc2cn(-c3ccc([C@@H]4CCCNC4)cc3)nc12 |  |  |  | 11.3 | 25.3 | 6.74 | 116 | 5.94 | inactive | 12.4 |
| Cc1cc(CN2CCN(c3c(Br)cnc4nc(-c5ccc(N6CCN(C)CC6)cc5)[nH]c34)CC2)no1 |  |  |  | 6.44 | 25.8 | 4.61 | 3.72 | 2.79 | inactive | 15.7 |
| CC(C)c1noc(N2CCC(COc3ccc(-c4ccc(S(C)(=O)=O)cc4)nc3)CC2)n1 |  |  |  | 23.2 | 49.7 | 20.9 | 87.9 | 68.8 | inactive | 22.7 |
| O=C(CCCCCCC(=O)Nc1ccc([C@H]2O[C@@H](CSc3nc(-c4ccccc4)c(-c4ccccc4)o3)C[C@@H](c3ccc(CO)cc3)O2)cc1)NO |  |  |  | 6.85 | 7.19 | 6.35 | 9.13 | 4.48 | inactive | 5.18 |
| CCS(=O)(=O)c1cccc(-c2cc(C(=O)NC3CCN(C)CC3)c(C)c3[nH]c4ncc(C)cc4c23)c1 |  |  |  | 9.76 | 15.1 | 7.05 | 7.25 | 2.47 | inactive | 5.84 |
| CNC(=O)c1c(F)cccc1Nc1nc(Nc2cc3c(cc2OC)CCN3C(=O)CN(C)C)nc2[nH]ccc12 |  |  |  | 6.69 | 6.76 | 2.27 | 5.55 | 2.8 | inactive | 3.51 |
| O=C(Nc1nc2cccc(-c3ccc(CN4CCS(=O)(=O)CC4)cc3)n2n1)C1CC1 |  |  |  | 97.6 | 62.8 | 73.9 | 107 | 9.42 | inactive | 64.7 |
| CCCCCCCCCC(=O)N[C@@H](Cc1c[nH]c2ccccc12)C(=O)N[C@H](CC(N)=O)C(=O)N[C@@H](CC(=O)O)C(=O)N[C@@H]1C(=O)NCC(=O)N[C@@H](CCCN)C(=O)N[C@@H](CC(=O)O)C(=O)N[C@H](C)C(=O)N[C@@H](CC(=O)O)C(=O)NCC(=O)N[C@H](CO)C(=O)N[C@@H]([C@@H](C)CC(=O)O)C(=O)N[C@@H](CC(=O)c2ccccc2N)C(=O)O[C@@H]1C |  |  |  | 96.7 | 108 | 299 | 128 | 108 | inactive | 409 |
| Cc1coc2c1C(=O)C(=O)c1c-2ccc2c1CCCC2(C)C |  |  |  | 9.98 | 26.2 | 4.66 | 93.2 | 83.1 | inactive | 5.71 |
| CNC(=O)c1ccc(N2C(=S)N(c3cnc(C#N)c(C(F)(F)F)c3)C(=O)C23CCC3)cc1F |  |  |  | 79.8 | 39 | 41.2 | 7.43 | 3.32 | inactive | 41 |
| C[C@@H]1COC(Nc2ccc3ncnc(Nc4ccc(OCc5nccs5)c(Cl)c4)c3c2)=N1 |  |  |  | 11.5 | 27.7 | 8.37 | 127 | 13 | inactive | 6 |
| COC(=O)Nc1ccc(-c2nc(N3CCOCC3)c3cnn(C4CCN(Cc5cccnc5)CC4)c3n2)cc1 |  |  |  | 7.48 | 9.27 | 4.59 | 4.27 | 3.04 | inactive | 5.62 |
| OCc1ccc(-c2ccc(-c3ccc(CO)s3)o2)s1 |  |  |  | 79.5 | 47.9 | 64.5 | 1.11 | 1.47 | 26.4 µM (active) | 78.4 |
| CN(C)c1nc(Cc2ccc(NC(=O)c3ccc4ccccc4c3)cc2)nc(Cl)c1CC(=O)O |  |  |  | 87.6 | 42.6 | 85.9 | 90.6 | 113 | inactive | 59.8 |
